# DT40 TDP1 CPT = DT40-hTDP1 cell growth loss with CPT; AID 686979; 12% of 420,000 active; Potency, µM (series often up to 46.2 µM), inactives show at the top dose activity change, negative = growth inhibition, hits mostly inhibitors; chicken DT40 Tdp1-/-;hTDP1 cells + 20 nM CPT, ATP luminescence, 48 h; also: potency is read from the fitted curve at half-maximal effect; nearly all actives have a fitted effect of over 55% in size
#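 Chicken DT40 Tdp1-/- cells complemented with human TDP1, 400 cells/well, exposed to compounds plus 20 nM camptothecin for at least 48 h at 37 C; viability read as ATP content by CellTiter-Glo luminescence.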
# HT1080 IDH1KD tx = kills HT-1080 cells with IDH1 knockdown; Potency, µM (series often up to 46.1 µM), for the others: top-dose activity, negative = toxicity, actives largely listed as cytotoxic; HT-1080 IDH1 knockdown viability, ATP luminescence, 48 h; 2% of 360,000 active;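 also: potency is read from the fitted curve at half-maximal effect; 0% = DMSO wells and -100% = cell-free medium wells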
#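 IDH1KD HT-1080 cells, 750/well, RPMI + 5% FBS; compound pinned after 2 h settling; 48 h, 37 °C; CellTiter-Glo luminescence; % activity normalised to DMSO and no-cell wells; curves fitted, classed by r2 and efficacy.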
# HT1080-NT tox = kills 2HG-producing HT-1080-NT fibrosarcoma cells; HT-1080-NT fibrosarcoma viability, CellTiter-Glo ATP luminescence, 48 h; Potency, µM (top dose mostly 46.1 µM), inactives show at the highest dose activity, negative = less viability, most hits filed as cytotoxic; 1.6% of 360,000 active; AID 686970;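 also: NT is the 2HG producing partner of a matched IDH1 knockdown line; potency is read from the fitted curve at half-maximal effect; 0% = DMSO-treated cells and -100% = media-only wells without cells; nearly all actives have a fitted effect of over 55% in size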
#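 Compounds were tested in concentration-response format on HT-1080-NT cells for 48 hours at 37 degrees C. Cell viability came from CellTiter-Glo luminescence; curves were classified by r2, response magnitude and activity.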
# TDP1 cell noCPT = qHTS for Inhibitors of human tyrosyl-DNA phosphodiesterase 1 (TDP1): qHTS in cells in absence of CPT; Potency, µM (top dose mostly 46.2 µM), for inactives: at the highest dose activity change, negative = growth inhibition, usual class: inhibitors; AID 686978, 2013; 15% of 420,000 active; DT40 Tdp1-/- hTDP1 cells, no CPT, ATP luminescence, 48 h; also: potency is read from the fitted curve at half-maximal effect; nearly all actives have a fitted effect of over 55% in size
#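 Luminescent ATP content (CellTiter-Glo) served as the growth readout. Knockout chicken DT40 cells expressing human TDP1 were exposed to compounds without camptothecin for a minimum 48 hr at 37 °C.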
# ALOX12 inh = ALOX12 (human) lipoxygenase inhibition. P18054. purified 12hLO, xylenol orange hydroperoxide absorbance. Potency, µM (highest dose often 108 µM), for inactives: at the highest dose activity change, negative = inhibition, usual class: inhibitors. 1.1% of 580,000 active; also: potency is read from the fitted curve at half-maximal effect
# Target sequence (P18054 whole entry, looked up): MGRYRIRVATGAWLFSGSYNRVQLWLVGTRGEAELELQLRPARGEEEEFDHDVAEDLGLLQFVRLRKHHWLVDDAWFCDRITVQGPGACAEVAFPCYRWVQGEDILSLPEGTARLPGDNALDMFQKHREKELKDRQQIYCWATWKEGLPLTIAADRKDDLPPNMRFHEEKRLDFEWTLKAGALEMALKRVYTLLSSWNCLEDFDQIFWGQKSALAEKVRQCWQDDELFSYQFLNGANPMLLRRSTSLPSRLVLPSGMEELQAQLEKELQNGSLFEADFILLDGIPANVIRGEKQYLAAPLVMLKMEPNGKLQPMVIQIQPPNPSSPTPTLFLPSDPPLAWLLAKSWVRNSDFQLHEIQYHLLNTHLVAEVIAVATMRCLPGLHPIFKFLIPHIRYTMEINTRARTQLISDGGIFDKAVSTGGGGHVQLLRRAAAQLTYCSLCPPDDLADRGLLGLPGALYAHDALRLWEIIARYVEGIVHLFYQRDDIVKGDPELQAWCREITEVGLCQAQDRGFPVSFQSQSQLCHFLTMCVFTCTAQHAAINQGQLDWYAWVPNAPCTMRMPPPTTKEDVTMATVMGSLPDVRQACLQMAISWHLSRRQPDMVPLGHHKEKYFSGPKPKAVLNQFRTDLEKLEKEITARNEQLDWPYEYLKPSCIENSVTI
#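 Purified human 12hLO (150 nM final) in 25 mM Hepes, 0.01% Triton X-100, pH 7.0 was preincubated 15 min at room temperature with compound. Then 40 uM arachidonic acid was added, 30 min. Hydroperoxide was read by Fe-XO absorbance ratio 573/405 nm.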
# IL-1B inflam inh = inhibitors of inflammasome signaling (IL-1 beta secretion); 4.7% of 360,000 active; THP-1 LPS/ATP IL-1B secretion, AlphaLISA, 16 h; hits give low values; activity change, % at 57.5 µM; in the data active = activity change below about -50%; inconclusive = mostly about -30% to -49%
#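 THP-1 cells pretreated 1 hr with compounds (up to 57.5 uM final), then stimulated with LPS (250 ng/mL final) plus ATP (1.25 mM final); secreted IL-1B measured by AlphaLISA after 16 hr, decreased signal indicating inhibition.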
# * = called active by the depositor; i = inactive; ? = inconclusive; nt = no result shown; ! = not confirmed by another sample; [ ] = remark or other dose. Shown is part of a subset that was picked to be rich in hits. Unless noted, calls follow the shape of the dose curve; as a rule, active = well fitted curve in the direction sought with a large enough effect; inconclusive = small, poorly fitted or top-dose-only effect, or another doubt; inactive = no such curve, though single readings can be large; an effect the other way counts as inactive or inconclusive. Unless noted, % is scaled to controls: 0 for no effect and ±100 for the full control effect.
SMILES,DT40 TDP1 CPT,HT1080 IDH1KD tx,HT1080-NT tox,TDP1 cell noCPT,ALOX12 inh,IL-1B inflam inh
COc1ccc(-c2nn3c(-c4ccccc4)nnc3s2)cc1,?,-22%,-19%,?,-15%,-55*
Cc1ccc(Nc2nc(N)nc(CCl)n2)cc1,16µM*,8.2µM*,2.3µM*,?,356%,nt
COc1nc(NCCN2CCOCC2)nc(Nc2ccccc2)n1,27%,5%,9%,8%,39%,8
Cc1ccc2nc(-c3ccccc3)cc(C(=O)N(C)CC(=O)Nc3ccccc3Br)c2c1,?,?,?,26µM*,-2%,?
O=C(COC(=O)c1cccnc1SCC(=O)NCc1ccccc1)NCc1ccccc1,23µM*,?,-12%,?,-2%,7
O=C1NC(C(=O)N2CCN(Cc3ccc(F)cc3F)CC2)Cn2cccc21 (stereo unspecified),nt,nt,nt,nt,9%,nt
CCOC(=O)/C(=N\Nc1ccc(C(C)=O)cc1)c1csc(Nc2ccccc2)n1,?,16µM*,16µM*,10µM*,-17%,3
Cc1ccccc1-c1nc(CN2CCCC(C(=O)NCc3ccc(Cl)cc3)C2)c(C)o1 (stereo unspecified),-23%,nt,nt,?,?,nt
O=C(CCc1ccccc1)NC(=S)NCc1ccco1,12%,-9%,-6%,21µM*,-24%,1
CCCOc1ccc(-c2c(C(=O)N/N=C/c3ccc(OCC)cc3)nnn2-c2nonc2N)cc1,-3%,0%,-2%,-14%,-3%,23
Cc1ccc(O)c(C(CC(=O)NC2CCCCC2)c2ccccc2)c1 (stereo unspecified),-67%,-21%,-8%,23µM*,-11%,?
CCCCNC(=O)c1cn(-c2ccc(OCC)cc2)c(=O)c2cc(OC)c(OC)cc12,?,7%,0%,?,0%,32
COc1ccc(Cl)cc1NC(=S)Nc1ccccc1C,?,-1%,15%,23µM*,?,-10
CC(=O)c1ccc(NC(=O)CSC2=C(C#N)C(c3ccccc3C)C3=C(CCCC3=O)N2)cc1 (stereo unspecified),nt,nt,nt,nt,-53%,nt
O=C(Cc1ccccc1)Nc1nc(-c2cccc([N+](=O)[O-])c2)cs1,-19%,23%,25%,?,1%,-14
CCc1cccc(C)c1Nc1c(-c2cccc(O)c2)nc2nc(C)cc(C)n12,?,nt,nt,?,3%,nt
Clc1ccccc1C(c1ccccc1)(c1ccccc1)n1ccnc1,8.1µM*,?,?,10µM*,?,-24
CCOC(=O)c1sc2nc(C(C)N3CCCC3)[nH]c(=O)c2c1C (stereo unspecified),nt,nt,nt,nt,35%,nt
CC(C)C(=O)Nc1ccc(N2CCN(C(=O)c3cccs3)CC2)cc1,-14%,22%,13%,?,-22%,10
COc1cc(NC(=O)c2ccc(N3C(=O)C(C)(C)CS3(=O)=O)cc2)cc(OC)c1OC,nt,nt,nt,nt,8%,nt
O=C(NCc1ccc2c(c1)OCO2)c1cc(-c2ccccn2)nc2ccccc12,-28%,-4%,1%,?,0%,-82*
Clc1ccc(/C=N/Nc2nnc(Cl)c3ccccc23)cc1,?,-5%,10%,?,9%,38
COc1ccc(N(C(=O)c2ccccc2)S(=O)(=O)c2cccs2)cc1,?,?,16µM*,21µM*,11%,8
Cc1cccc(C(=O)NC(Nc2cccc(Cl)c2)C(Cl)(Cl)Cl)c1 (stereo unspecified),nt,nt,nt,nt,45%,nt
CC(=O)N1C[C@@H]2CCCN3CCC[C@@H]([C@H]23)[C@H]1CCCC(=O)NCc1ccc(C)o1,nt,nt,nt,nt,51%,nt
SMILES,DT40 TDP1 CPT,HT1080 IDH1KD tx,HT1080-NT tox,TDP1 cell noCPT,ALOX12 inh,IL-1B inflam inh
Nc1ccccc1C(=O)NNC1=C(C(=O)C(F)(F)F)CCC1,4.1µM*,?,-21%,4.1µM*,5%,6
Cc1ccc(-c2cnc(CCC(=O)Nc3cccc(F)c3)o2)cc1C,nt,nt,nt,nt,-27%,nt
CN1CCC(NC[C@H]2COCc3nc4cc(C(F)(F)F)ccc4n32)CC1,nt,nt,nt,nt,69%[176 µM],nt
CC1CCC2(CC1)NC(=S)N(c1ccccc1)N2 (stereo unspecified),-7%,18µM*,?,8%,?,-4
CCC1CCCCN1C(=O)CSc1nc2c([nH]c3ccccc32)c(=O)n1-c1ccc(OC)cc1 (stereo unspecified),?,nt,nt,18µM*,-20%,nt
CCCCN(C)CCCNC(=O)Cn1cc2c(n1)-c1c(oc(C(=O)N3CCCC3)c1C)CC2,?,-1%,8%,?,-2%,10
CCN(CC)C(=O)Oc1ccc2c(=O)c(-c3ccc(OC)cc3)c(C(F)(F)F)oc2c1,nt,nt,nt,nt,4%,nt
COc1ccc(-c2c(C#Cc3ccsc3)c3cc(-c4ccc5[nH]ccc5c4)ccc3n2C)cc1,-23%,1%,-2%,?,-57%,1
CCn1c(C(C)NC(C)=O)nc2ccccc21 (stereo unspecified),7%,1%,8%,-25%,5%,11
COc1ccc(-c2[nH]ncc2CN2CCN(C(=O)c3cccs3)CC2)c(F)c1,-13%,1%,-10%,-17%,?,-5
COc1ccc(N(CC(C)C)S(=O)(=O)c2nnc(NC(=O)c3ccco3)s2)cc1,?,-28%,-27%,21µM*!,24%,-2
COc1ccccc1CNC(=O)c1csc(NC2CC2)n1,nt,nt,nt,nt,-24%,nt
CCOC(=O)C(NC(=O)CCl)(Nc1sc(C)c(CC)c1C#N)C(F)(F)F (stereo unspecified),?,-24%,?,6.5µM*,-28%,-107*
CCCOc1cccc(-c2cc(C(=O)N/N=C/c3cccnc3)c3ccccc3n2)c1,9.2µM*,?,-16%,8.2µM*,114%,i
Cc1ccc(NC(=O)Cn2c(-c3cnccn3)nc(C)c(C)c2=O)cc1Cl,nt,nt,nt,nt,20%,nt
COc1cc(N(C)C)c(OC)cc1/C=C1\Cc2ccccc2C1=O,?,nt,nt,11µM*,nt,nt
c1ccc(CCNc2ncnc3ccccc23)cc1,0.52µM*,2.1µM*,?,0.65µM*,-3%,0
O=C(c1cc([N+](=O)[O-])ccc1N1CCOCC1)N1CCCCC1,0%,10%,11%,1%,-21%,9
CC(O)(c1ccc(F)c(F)c1)c1nc(-c2cccc(C(F)(F)F)c2)cs1 (stereo unspecified),18µM*,?,?,?,?,-16
COc1cc(NC(=O)c2ccc(N)nc2)cc(C(=O)Nc2cccc(C(F)(F)F)c2)c1,?,-14%,-7%,16µM*,?,-11
CCCn1c(CC)nc([N+](=O)[O-])c1Sc1ccc(C)cc1,-2%,-29%,-12%,-29%,?,-68*
O=C(c1ccc(F)cc1)N1CCC(c2n[nH]c(=O)n2-c2ccccc2)CC1,nt,nt,nt,nt,1%,nt
CCOc1ncccc1C(=O)OCC(=O)c1ccc(Br)s1,?,-3%,-2%,4.6µM*,-21%,-11
COc1cccc(C(NC(C)=O)c2ccc3cccnc3c2O)c1 (stereo unspecified),0.73µM*,?,-9%,0.92µM*,19%,203

# Screening data from PubChem BioAssay.
